{"source": "PubChem BioAssay AID588676", "about": "(Johns Hopkins Ion Channel Center, 2011)", "note": "About 3,900 (1.3%) of roughly 310,000 compounds were called active.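 The calls were made as follows: active = calcium-response B-score plate-corrected more than 3 library SD below zero, starting fluorescence within 5 deviations, no agonist response on first addition; inactive = the rest.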 Shown is part of a subset that was picked to be rich in actives.", "data": [{"target": "Mas-related G-protein coupled receptor member X1 (Homo sapiens) (UniProt Q96LB2)", "sequence (Q96LB2 whole entry, looked up)": "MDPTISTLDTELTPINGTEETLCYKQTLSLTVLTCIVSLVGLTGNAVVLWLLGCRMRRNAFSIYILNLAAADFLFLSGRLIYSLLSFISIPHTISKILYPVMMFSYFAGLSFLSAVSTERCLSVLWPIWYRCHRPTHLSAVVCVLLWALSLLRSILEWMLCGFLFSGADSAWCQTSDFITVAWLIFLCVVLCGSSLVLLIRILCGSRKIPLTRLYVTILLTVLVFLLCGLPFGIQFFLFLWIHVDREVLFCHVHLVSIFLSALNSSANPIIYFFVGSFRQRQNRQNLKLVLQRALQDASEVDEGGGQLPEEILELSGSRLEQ", "test": "antagonists of human MrgX1 receptor, primary screen, HEK293 cells, Fluo-4 calcium flux (AID 588676);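 as to B-score: peak minus trough fluorescence over baseline after final BAM8-22 challenge near maximal dose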", "conditions": "Fluo-4, BAM8-22 antagonism, at 10 µM; hits give low values", "values": [{"smiles": "CCOc1ccc(NC(=O)Nc2ccc(N(C)C(C)=O)cc2)cc1", "B-score": "inactive"}, {"smiles": "COc1cc(C)c(Cl)cc1S(=O)(=O)n1ccnc1", "B-score": "inactive"}, {"smiles": "CCOCCOCCC(C(=O)O)P(=O)(c1ccccc1)c1ccccc1", "note": "(stereo unspecified)", "B-score": "inactive"}, {"smiles": "Cc1cc(N2CCN(S(=O)(=O)c3ccc(C)c(C)c3)CC2)c2ccccc2n1", "B-score": "inactive"}, {"smiles": "Cn1nccc1C(=O)NC1CCCc2c1cnn2-c1ccccc1F", "note": "(stereo unspecified)", "B-score": "inactive"}, {"smiles": "O=C(N/N=C/c1ccccc1O)C1CCCC1", "B-score": "-4.79 (active)"}, {"smiles": "CCCCCCCCC(=O)NCCOc1ccccc1", "B-score": "inactive"}, {"smiles": "CCOC(=O)c1c(NC(=O)CCC(=O)NCc2ccco2)sc2c1CCCC2", "B-score": "inactive"}, {"smiles": "CCc1nnc(NC(=O)CCC(=O)N2CCN(c3cc(C)ccc3C)CC2)s1", "B-score": "inactive"}, {"smiles": "CCOC(=O)c1c(NC(=O)CNC2CCCc3ccccc32)sc(C(N)=O)c1C", "note": "(stereo unspecified)", "B-score": "-4.67 (active)"}, {"smiles": "O=C1c2cccc3cccc(c23)C(=O)N1c1cccc(O)c1", "B-score": "inactive"}, {"smiles": "O=C(Nc1ncccc1O)c1ccc(S(=O)(=O)N2CCCCCC2)cc1", "B-score": "inactive"}, {"smiles": "O=C(CN1CCN(c2ccccn2)CC1)NC1CCCCC1", "B-score": "-5.03 (active)"}, {"smiles": "Cn1nccc1C(=O)NC1CCCc2c1cnn2-c1ccc(F)cc1F", "note": "(stereo unspecified)", "B-score": "inactive"}, {"smiles": "CCOC(=O)Nc1ccc2c(c1)N(C(=O)CCN1CCN(CCO)CC1)c1ccccc1CC2", "B-score": "-9.01 (active)"}, {"smiles": "CCOc1ccc(S(=O)(=O)Nc2ccc(C(=O)NCCCN3CCCC3=O)cc2)cc1", "B-score": "-9 (active)"}, {"smiles": "CCn1c(SCC(=O)Nc2cc(C)ccc2C)nnc1-c1cnccn1", "B-score": "inactive"}, {"smiles": "N#Cc1ccc(OCc2nnc(-c3ccc([N+](=O)[O-])cc3)o2)cc1", "B-score": "-5.3 (active)"}, {"smiles": "O=C(CSc1nc2nccnc2c(=O)n1Cc1cccs1)Nc1ccccc1F", "B-score": "inactive"}, {"smiles": "O=C(Cn1c(-c2cscn2)nc2ccccc21)Nc1ccc(Cl)cc1", "B-score": "inactive"}, {"smiles": "Cc1ccc(S(=O)(=O)N2CCN(C(=O)COC(=O)c3c(C)cc(C)cc3C)CC2)c(C)c1", "B-score": "inactive"}, {"smiles": "CCc1ccccc1NC(=O)c1ccc2c(c1)CCN2S(C)(=O)=O", "B-score": "inactive"}, {"smiles": "Cc1c(S(=O)(=O)NC(C)c2ccccc2)c(=O)n(C)c(=O)n1C", "note": "(stereo unspecified)", "B-score": "inactive"}, {"smiles": "CCc1nnc(NC(=O)CSc2nnc(Cc3ccccc3)n2-c2ccc(OC)cc2)s1", "B-score": "inactive"}, {"smiles": "CCOc1cc2c(Cl)ncnc2c(OCC)c1OCC", "B-score": "inactive"}, {"smiles": "NS(=O)(=O)c1ccccc1NC(=O)c1c(O)c2ccccc2[nH]c1=O", "B-score": "inactive"}, {"smiles": "C=CCOc1cccc(CNCc2cccnc2)c1", "B-score": "inactive"}, {"smiles": "CCOc1ccccc1NC(=O)COc1ccc(S(=O)(=O)N2CCCC2)cc1", "B-score": "inactive"}, {"smiles": "O=C(COC(=O)c1ncc(Cl)c(Cl)c1Cl)NNC(=O)c1ccccc1", "B-score": "-4.63 (active)"}, {"smiles": "Cc1cc(C)n(C(=O)c2ccc(C)c(S(=O)(=O)N3CCOCC3)c2)n1", "B-score": "inactive"}, {"smiles": "O=C(NC(=S)Nc1cccc(-c2ccc(CO)o2)c1)c1cccs1", "B-score": "inactive"}, {"smiles": "Cc1ccc(C)n1NC(=O)c1ccc([N+](=O)[O-])cc1", "B-score": "inactive"}, {"smiles": "COc1cc(C(=O)N(Cc2ccc(N(C)C)cc2)C2CCS(=O)(=O)C2)cc(OC)c1OC", "note": "(stereo unspecified)", "B-score": "-4.58 (active)"}, {"smiles": "Clc1ccc(Nc2nc(-c3cccs3)cs2)nc1", "B-score": "inactive"}, {"smiles": "Cc1nccn1CCC1CCCCN1C(=O)CCc1nnc(-c2ccsc2)o1", "note": "(stereo unspecified)", "B-score": "-4.86 (active)"}, {"smiles": "NC(=O)c1cc(S(=O)(=O)N2CCCC2)ccc1OCc1ccc(F)cc1", "B-score": "inactive"}, {"smiles": "O=C1CCCc2c1nc(-c1cccc(Cl)c1)n2O", "B-score": "-7.62 (active)"}, {"smiles": "Cc1nccn1CCCNC(=O)CC1C(=O)NCCN1Cc1ccc(Cl)c(F)c1", "note": "(stereo unspecified)", "B-score": "inactive"}, {"smiles": "COc1ccc(Cl)cc1NC(=O)CNc1ccccc1F", "B-score": "inactive"}, {"smiles": "CCOc1ccccc1C1CC(c2ccccc2)Nc2nc(N)nn21", "note": "(stereo unspecified)", "B-score": "inactive"}, {"smiles": "Cc1cccc2c1-c1sc(C(=O)NCCCN3CCc4ccccc4C3)cc1CO2", "B-score": "inactive"}, {"smiles": "CCOC(=O)c1nn(-c2cccc(C)c2)cc1C(=O)c1ccccc1", "B-score": "inactive"}, {"smiles": "CN(C)S(=O)(=O)c1ccc(N2CCCC2)c(C(=O)Nc2cccc(F)c2)c1", "B-score": "inactive"}, {"smiles": "Nc1nc(-c2sc3nc4c(cc3c2N)CCCC4)nc(N2CCOCC2)n1", "B-score": "inactive"}, {"smiles": "O=C(CCN1C(=O)[C@H]2CC=CC[C@H]2C1=O)NCc1nc(-c2ccccc2)no1", "B-score": "inactive"}, {"smiles": "CN(CC(=O)NCCN1CCOCC1)S(=O)(=O)c1ccc(F)cc1", "B-score": "inactive"}, {"smiles": "O=C(O)CN1CCN(C(c2ccccc2)c2ccccc2)CC1", "B-score": "inactive"}, {"smiles": "O=C(Nc1cccc(-c2nc3ccccc3[nH]2)c1)c1ccc(C(=O)Nc2cccc(-c3nc4ccccc4[nH]3)c2)cc1", "B-score": "inactive"}, {"smiles": "CCOC(=O)C1=C(O)CSC1=Nc1cccc(Cl)c1", "B-score": "-5.49 (active)"}, {"smiles": "COc1ccc(Nc2nc(-c3cccnc3)nc3ccccc23)cn1", "B-score": "inactive"}, {"smiles": "Cc1coc2c1c(C)cc1oc(=O)c(CC(=O)NCC(=O)N[C@H](C(=O)O)C(C)C)c(C)c12", "B-score": "inactive"}, {"smiles": "Cc1cc(NC(=O)[C@H](C)NC(=O)c2ccco2)ccc1Br", "B-score": "inactive"}, {"smiles": "COc1ccc(-n2c(SCC(=O)NCc3cccs3)nnc2-c2ccoc2C)cc1", "B-score": "inactive"}, {"smiles": "CN1CCCN(S(=O)(=O)c2ccc3c(c2)OCCO3)CC1", "B-score": "inactive"}, {"smiles": "O=C(Cc1ccccc1)Nc1cccc(NC(=O)c2ccccc2)c1", "B-score": "inactive"}, {"smiles": "COc1ccccc1N(CC(=O)NC1CCCC1)C(=O)C1(C)CC(=O)N=C2C=CC(C)=CN21", "note": "(stereo unspecified)", "B-score": "inactive"}, {"smiles": "C#CCOCCOCCOCCNc1nc(N2CCN(C(=O)C(Cc3ccc(O)cc3)n3cc(C(N)CC(C)C)nn3)CC2)nc(N2CCN(C(=O)C(Cc3ccc(O)cc3)n3cc(C(N)C(C)CC)nn3)CC2)n1", "note": "(stereo unspecified)", "B-score": "inactive"}, {"smiles": "Cc1ccc2nc(-c3ccc(NC(=O)c4cccnc4)cc3)oc2c1", "B-score": "-5.36 (active)"}, {"smiles": "CCOc1ccc(NC(=O)c2ccc(NC(=O)COC(=O)c3ccc(NC(=O)CC#N)cc3)cc2)cc1", "B-score": "inactive"}, {"smiles": "COC(=O)C1=C(C(=O)OC)C2(OC1c1ccc(Br)cc1)C(=O)c1ccccc1C2=O", "note": "(stereo unspecified)", "B-score": "inactive"}, {"smiles": "Cc1nn(C)c(C)c1Sc1ccccc1N", "B-score": "inactive"}, {"smiles": "COc1ccccc1Oc1nc(-c2cccnc2)nc2ccccc12", "B-score": "-5.1 (active)"}, {"smiles": "Fc1ccccc1Cc1ccc(Cl)nn1", "B-score": "inactive"}, {"smiles": "O=C(COc1coc(CN2CCN(c3ccccc3)CC2)cc1=O)Nc1ccccc1F", "B-score": "inactive"}, {"smiles": "O=C1CCC(C(=O)N2CCC(O)(c3ccccc3)CC2)CN1CCc1ccccc1", "note": "(stereo unspecified)", "B-score": "inactive"}, {"smiles": "C=CCn1nc(-c2ccccc2)c2c(C)onc2c1=O", "B-score": "-6.96 (active)"}, {"smiles": "COc1ccc(C2(O)C(=O)Nc3ccccc32)cc1", "note": "(stereo unspecified)", "B-score": "inactive"}, {"smiles": "CCn1c(SCC(=O)NC2CC2)nnc1-c1ccccc1OC", "B-score": "inactive"}, {"smiles": "CCOC(=O)CSc1ncc(-c2cccc(Cl)c2)cn1", "B-score": "inactive"}, {"smiles": "COc1ccc(-n2c(SCC(=O)NCc3ccco3)nnc2-c2c[nH]c3ccccc23)cc1", "B-score": "-6.52 (active)"}, {"smiles": "COc1cc(C)c(S(=O)(=O)N2CCOCC2)c(C)c1C", "B-score": "inactive"}, {"smiles": "Fc1ccc(-c2ccc(CNCc3ccccn3)o2)cc1Cl", "B-score": "inactive"}, {"smiles": "Cc1cccc(N2CCN(C(=O)/C=C/c3ccco3)CC2)c1C", "B-score": "inactive"}, {"smiles": "CCOC(=O)c1ccc(NC(=O)c2cccnc2)cc1", "B-score": "inactive"}, {"smiles": "Cc1cc(=O)n2c3c(cccc13)CCC2", "B-score": "inactive"}, {"smiles": "COCCCNCC(=O)Nc1sc(C)c(C)c1C(=O)OC", "B-score": "inactive"}, {"smiles": "CCOC(=O)c1c(N=CN(C)C)c(C#N)c2n1CCCC2", "B-score": "inactive"}, {"smiles": "O=C(c1ccccc1)N1CCN(c2ccc([N+](=O)[O-])c(NCc3ccco3)c2)CC1", "B-score": "inactive"}, {"smiles": "O=C(NCCc1c[nH]c2ccccc12)c1cccc(Br)c1", "B-score": "inactive"}, {"smiles": "CCOc1ccc(NC(=O)CSc2nc3c(c(=O)n2-c2ccccc2OC)SCC3)cc1", "B-score": "inactive"}, {"smiles": "CCSc1nsc(NC(=O)Nc2ccccc2OC)n1", "B-score": "inactive"}, {"smiles": "Cc1nn(-c2ccccc2)c(=O)c2noc(C)c12", "B-score": "inactive"}, {"smiles": "CCCN1CC=C2C(C#N)=C(N)C(C#N)(C#N)C(c3cc(OC)ccc3OC)C2C1", "note": "(stereo unspecified)", "B-score": "-7.07 (active)"}, {"smiles": "C=CCn1cnc2scc(-c3ccccc3)c2c1=O", "B-score": "inactive"}, {"smiles": "S=C(NCc1ccco1)Nc1ccc2c(c1)OCCO2", "B-score": "inactive"}, {"smiles": "CCOC1CCCCC1NS(=O)(=O)c1ccc(Cl)cc1", "note": "(stereo unspecified)", "B-score": "-6.36 (active)"}, {"smiles": "CCn1c(COc2cccc(OC)c2)nnc1SCC(=O)N1CCOCC1", "B-score": "inactive"}, {"smiles": "CCOC(=O)c1c(C)nc(-c2ccccc2)nc1NC(=O)C(C)C", "B-score": "inactive"}, {"smiles": "COc1cc(SC#N)ccc1N=Cc1c(C)[nH]n(-c2ccc(C)cc2)c1=O", "B-score": "inactive"}, {"smiles": "Cc1ccc(CN(CC(=O)NCC2CCCO2)S(=O)(=O)c2ccc(C)cc2)cc1", "note": "(stereo unspecified)", "B-score": "inactive"}, {"smiles": "O=C(Cn1c(-c2cncs2)nc2ccccc21)NC1CCCC1", "B-score": "-5 (active)"}, {"smiles": "Cc1nnc(SCC(=O)N2CCOCC2)[nH]c1=O", "B-score": "inactive"}, {"smiles": "Cc1ccc(C(=O)NC2CCN(C(=O)Nc3ccccc3Cl)CC2)cc1", "B-score": "inactive"}, {"smiles": "CC(C)(C)NC(=O)NC(=O)COC(=O)C1(C)CC1(Cl)Cl", "note": "(stereo unspecified)", "B-score": "inactive"}, {"smiles": "CC1(C)Cc2cccc(OCC(N)=O)c2O1", "B-score": "inactive"}, {"smiles": "CCCOC(=O)c1c(NC(=O)c2cnn3c2NC(c2ccccc2)CC3C(F)(F)F)sc2c1CCCC2", "note": "(stereo unspecified)", "B-score": "inactive"}, {"smiles": "Cc1ccc(C)c(N2CCN(C(=O)Cn3ncn4cccc4c3=O)CC2)c1", "B-score": "inactive"}, {"smiles": "CCOc1ccc(C)cc1S(=O)(=O)NC1CCCCCC1", "B-score": "inactive"}, {"smiles": "COc1ccc(C(=O)NCc2nnc(SCCOc3ccccc3)n2C)cc1", "B-score": "-8.04 (active)"}, {"smiles": "c1ccc(-c2[nH]ncc2-c2nc3ccccc3[nH]2)cc1", "B-score": "-5.86 (active)"}, {"smiles": "CCC(C(=O)NC1CCCCC1)N(C(=O)c1snc(C(N)=O)c1N)c1ccc(OC)cc1OC", "note": "(stereo unspecified)", "B-score": "inactive"}]}]}
